The source of these data is PubChem BioAssay (Tox21).

A short description of test [1]: qHTS assay to identify small molecule antagonists of the vitamin D receptor (VDR) signaling pathway - cell viability counter screen (AID 743225). Further: on the % scale 0 is the no-effect control and ±100 the full control effect; nearly all actives have a fitted effect of over 50% in size. Put shortly:
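Cytotoxicity toward the VDR-bla HEK 293T line was scored by ATP-based CellTiter-Glo luminescence, read in the wells already used for the beta-lactamase readout after 16 h compound treatment under 3 nM 1-alpha,25-dihydroxyvitamin D3 stimulation.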

Test [2] in a line: qHTS assay to identify small molecule agonists of the NFkB signaling pathway (AID 1159509; active means well fitted curve in the direction sought with a large enough effect in the signal ratio in the repeat runs, not every such curve was filed as active; the % refers to the signal ratio; further: series mostly up to about 61 µM; on the % scale 0 is the no-effect control and ±100 the full control effect). Put shortly:
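Readout: FRET fluorescence, 405 nm excitation, 460/530 nm emission; beta-lactamase expression disrupts FRET. Cells: ME-180 stably carrying NF-kB-driven bla reporter. Compound exposure 5 hr, 37 C, 5% CO2.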

A short description of test [3]: qHTS assay to identify small molecule agonists of the NFkB signaling pathway - cell viability counter screen (AID 1159515; calls by dose curve; further: series mostly up to about 61 µM; on the % scale 0 is the no-effect control and ±100 the full control effect; nearly all actives have a fitted effect of over 55% in size). Summed up:
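Plate 2,000 NFkB-bla ME-180 cells/well; incubate overnight. Add compounds, 5 hr at 37 C. Add FRET substrate, 1.5 hr RT. Add CellTiter-Glo, 30 min RT; read luminescence.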

A short description of test [4]: qHTS assay to identify small molecule agonists of the endoplasmic reticulum stress response signaling pathway (AID 1159516; active means well fitted activation curve with a large enough effect in the signal ratio in the repeat runs, not every such curve was filed as active; the % refers to the signal ratio; further: on the % scale 0 is the no-effect control and ±100 the full control effect). Summed up: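 Beta-lactamase expression from the ER stress response element in HeLa reporter cells is quantified with the LiveBLAzer B/G FRET substrate, read at 405 nm excitation after 2 hr at room temperature, following 5 hr compound treatment at 37 C.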

The nature of test [5]: qHTS assay to identify small molecule agonists of the endoplasmic reticulum stress response signaling pathway - cell viability counter screen (AID 1159517; calls by dose curve; further: series mostly up to about 61 µM; on the % scale 0 is the no-effect control and ±100 the full control effect; nearly all actives have a fitted effect of over 50% in size). Summed up:
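Cytotoxicity of test compounds toward ESRE-bla HeLa cells was assessed after 5 hr exposure. The luminescent CellTiter-Glo signal was measured 30 min after reagent addition.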

Test [6] can be described thus: qHTS assay to identify small molecule antagonists of the retinoid-related orphan receptor gamma (ROR-gamma) signaling pathway - cell viability counter screen (AID 1159520). Further: on the % scale 0 is the no-effect control and ±100 the full control effect; nearly all actives have a fitted effect of over 50% in size. Put shortly:
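Tet-on ROR gamma CHO cells (1,000/well) were plated 4 hr, given compounds in DMSO for 2 hr at 37 C, then induced with 1 uM final doxycycline for 16 hr. Viability was read as ATP by CellTiter-Glo luminescence after 30 min.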

Test [7] in a line: qHTS assay to identify small molecule agonists of the AP-1 signaling pathway - cell viability counter screen (AID 1159525; calls by dose curve; further: nearly all actives have a fitted effect of over 55% in size). Put shortly: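 Each titration point was normalised to DMSO and tetra n-octyl ammonium bromide controls. The read was Cell Titer Glo luminescence after 30 min at RT, following 5 h compound exposure of ME-180 AP-1-bla cells at 37 °C.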
Test [8] in a line: qHTS assay to identify small molecule agonists of the AP-1 signaling pathway (AID 1159526; calls by dose curve; further: on the % scale 0 is the no-effect control and ±100 the full control effect).
For test [9], the target named is Retinoic acid receptor RXR-alpha (Homo sapiens) (UniProt P19793). Briefly: qHTS assay to identify small molecule agonists of the RXR signaling pathway (AID 1159527; calls by dose curve; further: nearly all actives have a fitted effect of over 35% in size; further: potency means the concentration at half of the fitted maximal effect). Put shortly:
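Reporter activation is measured as beta-lactamase activity via FRET substrate cleavage (emission 460/530 nm) in HEK 293T cells expressing an RXR-alpha-driven bla construct, following 16 hr compound exposure at 37 C.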

The nature of test [10]: qHTS assay to identify small molecule antagonists of the retinoid acid receptor (RAR) signaling pathway - cell viability counter screen (AID 1159551). Further: on the % scale 0 is the no-effect control and ±100 the full control effect; nearly all actives have a fitted effect of over 35% in size. Summed up:
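Viability of C3RL4 cells is quantified from ATP by luminescence after 6 h treatment at 37 C with compounds and 1 uM retinol.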

Test [11] is described as follows: qHTS assay to identify small molecule antagonists of the retinoic acid receptor (RAR) signaling pathway (AID 1159552; further: on the % scale 0 is the no-effect control and ±100 the full control effect; nearly all actives have a fitted effect of over 50% in size). Put shortly:
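Overnight-plated C3RL4 reporter cells get compound, then retinol to 1 uM final; plates sit 6 hr at 37 C, 5% CO2. A luciferase reagent is added and light output recorded after 30 min at room temperature.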

Test [12] can be described thus: qHTS assay to identify small molecule agonists of the retinoic acid receptor (RAR) signaling pathway (AID 1159553). Further: on the % scale 0 is the no-effect control and ±100 the full control effect. Put shortly:
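Compounds dissolved in DMSO were pinned onto C3RL4 cells seeded the previous day, and plates were held 6 hr at 37 C. RARE-driven luciferase output was then read by luminescence.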

Test [13] can be described thus: qHTS assay to identify small molecule antagonists of the estrogen related receptor (ERR) signaling pathway from Tox21 library - cell viability counter screen (AID 1224834). Further: on the % scale 0 is the no-effect control and ±100 the full control effect; nearly all actives have a fitted effect of over 30% in size. Put shortly:
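In this quantitative HTS format, ERR cells receive compounds in DMSO and are incubated for 17.5 h at 37 C. Live-cell protease activity is then detected with CellTiter-Fluor.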

Test [14] can be described thus: qHTS assay to identify small molecule agonists of the RXR signaling pathway - cell viability counter screen (AID 1159529). Summed up:
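Tox21 10K compounds were tested for cytotoxicity against GeneBLAzer RXR-alpha HEK 293T cells grown in 2% charcoal-stripped FBS. Exposure lasted 16 hr at 37 C, 5% CO2; viability read by CellTiter-Glo luminescence.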

Records with an inconclusive call do not appear. Values without a mark were called inactive. Activity calls are given as the source filed them. Unless noted, the call rests on the fitted dose curve; in most records, active means well fitted curve in the direction sought with a large enough effect in the repeat runs; inconclusive means weak or mixed curves; inactive means no such curve, though single readings can be large; an effect the other way counts as inactive or inconclusive.

Retinoic acid receptor RXR-alpha (Homo sapiens), sequence (P19793 whole entry, looked up): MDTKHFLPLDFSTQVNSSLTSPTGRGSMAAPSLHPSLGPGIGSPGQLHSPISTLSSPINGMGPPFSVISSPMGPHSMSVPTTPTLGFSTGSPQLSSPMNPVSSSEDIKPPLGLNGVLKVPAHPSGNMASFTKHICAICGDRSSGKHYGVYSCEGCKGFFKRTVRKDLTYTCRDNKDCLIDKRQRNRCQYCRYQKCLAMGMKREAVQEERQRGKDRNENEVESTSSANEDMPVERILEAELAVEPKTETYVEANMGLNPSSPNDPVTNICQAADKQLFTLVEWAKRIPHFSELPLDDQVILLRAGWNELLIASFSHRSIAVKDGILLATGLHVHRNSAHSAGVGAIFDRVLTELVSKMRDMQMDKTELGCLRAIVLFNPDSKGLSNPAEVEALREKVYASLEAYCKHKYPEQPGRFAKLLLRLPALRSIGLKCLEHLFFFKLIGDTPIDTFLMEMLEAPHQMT

Take `CO[Si](C)(C)OC`: the Potency result in test [1], in test [6], in test [8], in test [9], in [11] and in test [12] was “inactive” in each case. Also, in test [13], the Potency entry was “inactive”. Moreover, the compound was classed as inactive in [2], in test [3], in test [4], in test [5], in [7] and in test [10].
Turning to `COC(C)CCO` (stereo unspecified), the Potency entry in test [1], in test [6], in test [8], in test [9], in test [14] and in test [11] was “inactive” each time. Also, the compound was classed as inactive in [2], in test [3], in test [4], in test [5], in test [7] and in test [10].
Regarding `COC(=O)C(C)O` (stereo unspecified), the Potency entry in [1], in [6], in test [8], in [11], in test [12] and in test [13] was “inactive” each time. The call in test [2], in test [3], in test [4], in test [5] and in [10] was inactive. For the same compound, the Potency in test [9] was 12.6 µM (active).
For the compound `Cc1ccc(C)c(N)c1`, the Potency result in test [1], in test [6], in [8], in test [9], in [14] and in test [11] was “inactive” each time. Also, the Potency result in test [12] and in test [13] was “inactive” throughout. Further, the outcome in test [2], in test [3], in test [4], in test [5] and in test [10] was inactive.
With `O=C(Cl)c1cccc([N+](=O)[O-])c1`, the call in [2], in [3], in test [4], in test [5] and in [10] was inactive. In addition, the Potency entry in [6], in test [8], in test [9], in [14], in test [11] and in [12] was “inactive” each time. Further, in test [13], the Potency result was “inactive”.
Regarding `CC(C)Nc1nc(N)nc(Cl)n1`, the Potency entry in [1], in test [6], in [8], in test [9], in [14] and in test [11] was “inactive” in each case. Moreover, the Potency entry in test [12] and in [13] was “inactive” each time. The compound was called inactive in test [2], in test [3], in test [4], in test [5] and in [10].
Consider `O=c1oc2c(O)c(O)cc3c(=O)oc4c(O)c(O)cc1c4c23`, for which the Potency result in test [1] and in test [12] was “inactive” throughout. In addition, the compound was classed as inactive in test [2], in test [3], in [4] and in test [5]. The activity, negative = cytotoxicity in [6] was 0.685% [at 19 µM]. Further, the viability change, negative = cytotoxic in test [7] was 7.4% [at 15.8 µM]; in test [13] it was -2.26% [at 19 µM]. The results for the activation in test [8] and in test [9] were 21.4% [at 15.8 µM] and 11.4% [at 15.8 µM], respectively. Besides, the activity change, negative = cytotoxicity in test [10] is -0.41% [at 19 µM]. The activity, negative = inhibition in test [11] was 3.23% [at 19 µM].
Take `COC(=O)c1ccc(OC)cc1`: the Potency result in test [1], in test [6], in [8], in test [9], in test [14] and in [11] was “inactive” each time. Moreover, the Potency entry in test [12] and in test [13] was “inactive” throughout. The call in test [2], in test [3], in [4], in test [5] and in test [10] was inactive.
As to `CS(=O)(=O)c1ccc([C@@H](O)[C@@H](CF)NC(=O)C(Cl)Cl)cc1`, the Potency result in [1], in test [6], in test [8], in test [9], in test [11] and in test [12] was “inactive” in each case. The Potency entry in test [13] is “inactive”. For the same compound, the compound was called inactive in test [2], in test [3], in [4], in test [5], in [7] and in [10].
On to `COc1cc(N)c(Cl)cc1C(=O)NC1CCN(Cc2ccccc2)CC1`, for which the Potency entry in test [1], in test [6], in [8], in test [9], in [14] and in test [11] was “inactive” each time. In addition, the Potency result in [12] was “inactive”. Besides, the outcome in test [2], in [3], in test [4], in [5] and in test [10] was inactive.
